# Results filed as inconclusive are left out. A call without a number means that no potency is given here. The source made the active and inactive calls. Unless noted, the call rests on the fitted dose curve; in most records, active means well fitted curve in the direction sought with a large enough effect; inconclusive means small, poorly fitted or top-dose-only effect, or another doubt; inactive means no such curve, though single readings can be large; an effect the other way counts as inactive or inconclusive.
# Assays:
# [1] = P-glycoprotein substrates identified in KB-8-5-11 adenocarcinoma cell line, qHTS therapeutic library screen (AID 1346987); further: series mostly up to about 44 µM; nearly all actives have a fitted effect of over 65% in size
# How it was run: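 Human cervical adenocarcinoma KB-8-5-11 cells, selected in colchicine to over-express P-gp and assayed without it, were exposed for 72 h to titrated compounds. An ATP-based luminescent viability signal gave AC50.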
# [2] = molecular target: Glutathione peroxidase 1 (Homo sapiens) (UniProt P07203); assay: Primary qHTS Assay for Inhibitors of Recombinant Selenoprotein Glutathione Peroxidase 1 (GPX1) (AID 1845191); further: nearly all actives have a fitted effect of over 65% in size
# Chain of Glutathione peroxidase 1 (Homo sapiens) (P07203 whole entry, looked up): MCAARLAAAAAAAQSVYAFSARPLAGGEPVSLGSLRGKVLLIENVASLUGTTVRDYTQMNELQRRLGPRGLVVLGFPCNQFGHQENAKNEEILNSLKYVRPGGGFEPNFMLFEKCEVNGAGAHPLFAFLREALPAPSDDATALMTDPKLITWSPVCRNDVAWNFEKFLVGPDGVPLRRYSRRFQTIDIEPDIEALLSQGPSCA
# How it was run: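 GPX1 10 nM, GR 100 nM, GSH 1 mM, NADPH 0.5 mM, CHP 0.5 mM (final). 30-min cpd preincubation, RT. Ex340/Em450 read t=0, t=15 min.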
# [3] = molecular target: Atrial natriuretic peptide receptor 1 (Homo sapiens) (UniProt P16066); assay: Natriuretic polypeptide receptor (hNpr1) antagonism - Pilot CMLD screen (AID 1347052; calls by dose curve;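 further: HEK293 cells with hNpr1 stimulated by hNppA peptide at 0.1 nM; cGMP level read as GloSensor luciferase luminescence after agonist stimulation; series mostly up to about 9.2 µM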)
# Chain of Atrial natriuretic peptide receptor 1 (Homo sapiens) (P16066 whole entry, looked up): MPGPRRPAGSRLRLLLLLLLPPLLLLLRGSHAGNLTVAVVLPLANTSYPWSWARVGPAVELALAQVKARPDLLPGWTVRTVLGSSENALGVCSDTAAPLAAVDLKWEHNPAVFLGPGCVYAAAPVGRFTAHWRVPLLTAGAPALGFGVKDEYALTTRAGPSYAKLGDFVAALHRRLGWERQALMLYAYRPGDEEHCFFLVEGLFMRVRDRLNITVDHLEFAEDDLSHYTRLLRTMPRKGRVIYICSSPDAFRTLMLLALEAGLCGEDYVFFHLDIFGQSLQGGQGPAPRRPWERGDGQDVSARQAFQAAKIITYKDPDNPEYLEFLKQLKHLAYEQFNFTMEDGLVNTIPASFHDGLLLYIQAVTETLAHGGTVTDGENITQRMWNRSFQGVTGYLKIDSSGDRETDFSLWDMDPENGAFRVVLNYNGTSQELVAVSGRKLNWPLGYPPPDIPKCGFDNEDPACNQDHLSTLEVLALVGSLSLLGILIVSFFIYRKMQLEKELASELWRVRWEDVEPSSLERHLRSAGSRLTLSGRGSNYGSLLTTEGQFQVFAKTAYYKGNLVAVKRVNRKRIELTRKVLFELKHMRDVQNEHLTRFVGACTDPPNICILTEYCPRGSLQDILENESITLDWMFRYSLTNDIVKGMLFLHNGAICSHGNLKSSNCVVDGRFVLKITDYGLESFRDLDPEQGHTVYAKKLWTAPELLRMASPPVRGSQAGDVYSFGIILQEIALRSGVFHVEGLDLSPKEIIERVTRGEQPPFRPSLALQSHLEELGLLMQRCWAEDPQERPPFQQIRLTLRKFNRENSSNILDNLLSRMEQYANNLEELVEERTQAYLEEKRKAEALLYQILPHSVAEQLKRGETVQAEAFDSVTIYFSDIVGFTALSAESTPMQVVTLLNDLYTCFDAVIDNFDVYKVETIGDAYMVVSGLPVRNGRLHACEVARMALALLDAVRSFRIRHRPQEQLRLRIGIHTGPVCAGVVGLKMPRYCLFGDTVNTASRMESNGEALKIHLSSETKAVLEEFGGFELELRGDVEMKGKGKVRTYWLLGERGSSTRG
# [4] = qHTS for Inhibitors of Plasmodium falciparum (DD2) proliferation (AID 504314);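 further: parasite DNA measured by SYBR Green fluorescence after red cell lysis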
# How it was run: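 P. falciparum Dd2 is grown in erythrocytes with test compound for 72 h at 37C under 5% CO2. Growth is scored by SYBR Green I fluorescence after detergent lysis, relative to artemisinin (0.29 uM) and DMSO controls.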
# [5] = qHTS for Inhibitors of Plasmodium falciparum (GB4) proliferation (AID 504315); further: nearly all actives have a fitted effect of over 50% in size
# How it was run: (§1)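 Parasite growth measured as SYBR Green DNA fluorescence (ex 485, em 535 nm) after overnight lysis following 72 h culture at 37 °C, 0.3% parasitemia, 2.5% hematocrit. Values normalized against DMSO and 0.29 uM artemisinin controls, with plate-stack correction.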
# [6] = qHTS for Inhibitors of Plasmodium falciparum (7G8) proliferation (AID 504316); further: series mostly up to about 6.7 µM; nearly all actives have a fitted effect of over 65% in size
# How it was run: as §1
# [7] = qHTS for Inhibitors of Plasmodium falciparum (HB3) proliferation (AID 504318); further: nearly all actives have a fitted effect of over 60% in size
# How it was run: as §1
structure (smiles),measurement,setting,value
CCCCN(CCCC)C(=S)[S-].CCCCN(CCCC)C(=S)[S-].[Zn+2],Potency,[1],inactive
CNC(=O)c1ccc(-c2cnc3cnc(C(=O)N(C)c4ccc(Cl)cc4)cn23)cc1,Potency,[1],inactive
same,Potency,[2],inactive
COc1ccc([C@]23Cc4ccccc4[C@H](O2)C2=C(CC4(CCCCC4)OC2=O)O3)cc1,Potency,[3],inactive
C[C@@H]1CC[C@H]2C(=O)O[C@@H](COc3ccc(C(C)(C)C)cc3)CN2[C@H]1c1ccc(Br)cc1,Potency,[4],inactive
same,Potency,[3],inactive
CC(C)CON=C1C[C@@H](O)[C@@H](O)[C@@H]2[C@H]3C(=O)N(c4ccc(F)cc4F)C(=O)[C@@H]3CC[C@@H]12,Potency,[4],inactive
same,Potency,[5],inactive
same,Potency,[6],inactive
same,Potency,[7],inactive
same,Potency,[3],inactive
COC(=O)C1=C(C(=O)OC)[C@@H]2N(C)c3ccccc3[C@@]23C[C@@H](CO)N(C(=O)NC2CCCCC2)C3=N1,Potency,[4],inactive
same,Potency,[3],inactive
O=C1[C@H]2[C@@H]3[C@@H](O)[C@H](O)CC(=NOCc4ccccc4)[C@H]3CC[C@H]2C(=O)N1Cc1ccc2c(c1)OCO2,Potency,[4],inactive
same,Potency,[5],inactive
same,Potency,[3],inactive
